# Pf growth 48h: Primary qHTS for delayed death inhibitors of the malarial parasite plastid, 48 hour incubation. P. falciparum luciferase growth in erythrocytes, 48 h. Potency, µM (doses to about 28.7 µM), without a hit: at the top dose activity change, negative = inhibition, usual class: inhibitors. 310,000 compounds, 5.9% hits. AID 504832, 2011; also: % is scaled to controls: 0 for no effect and ±100 for the full control effect
#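 Read-out is firefly luciferase luminescence from an integrated reporter in P. falciparum, so falling signal marks reduced parasite growth. Infected erythrocytes were at 2% hematocrit and 0.1% parasitemia (final) in Albumax-supplemented RPMI 1640.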
# Sm TGR block: qHTS Assay for the Inhibitors of Schistosoma Mansoni Peroxiredoxins; AID 485364, 2010; Schistosoma mansoni thioredoxin glutathione reductase (TGR), Q962Y6; purified TGR, DTNB reduction, TNB absorbance 405 nm; 360,000 compounds, 3% hits; Potency, µM (highest dose often 114 µM), for the others: at the top dose activity change, negative = inhibition, most hits filed as inhibitors; also: % is scaled to controls: 0 for no effect and ±100 for the full control effect; nearly all actives have a fitted effect of over 60% in size
#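 TGR 20 nM + NADPH 100 uM (dispensed conc.), cpd preinc 15 min RT; start with NADPH (500 uM addition) then DTNB (15 mM addition). Kinetic TNB absorbance, 405 nm filter. Four-parameter Hill fit across titration.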
# SARS PLpro yeast: qHTS of Yeast-based Assay for SARS-CoV PLP | AID 485353, 2010 | 330,000 compounds, 0.19% hits | Potency, µM (top dose mostly 32.9 µM), without a hit: at the top dose activity, positive = growth rescue, actives largely listed as activators | S. cerevisiae expressing SARS-CoV PLpro, growth rescue; calls by dose curve; also: 0% is about no effect; nearly all actives have a fitted effect of over 55% in size
# Pf growth 96h: Primary qHTS for delayed death inhibitors of the malarial parasite plastid, 96 hour incubation; P. falciparum luciferase reporter growth, 96 h; Potency, µM (titrated, usually from 28.7 µM), inactives show top-dose activity change, negative = inhibition, hits mostly inhibitors; 320,000 compounds, 6.9% hits; also: % is scaled to controls: 0 for no effect and ±100 for the full control effect
#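 Cell-based qHTS: luciferase-tagged P. falciparum in erythrocytes (2% hematocrit, 0.05% parasitemia final) incubated with compounds for 96 hours, 37 C, 5% CO2; luciferase detection reagent then added and luminescence measured.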
# * = called active by the depositor; u = inconclusive; x = not tested or not shown; [ ] = dose if it differs, or a comment. Hits are enriched below; roughly 12% of the tested compounds scored in any of these assays. Unless noted, calls follow the shape of the dose curve; as a rule, active = well fitted curve in the direction sought with a large enough effect; inconclusive = small, poorly fitted or top-dose-only effect, or another doubt; inactive = no such curve, though single readings can be large; an effect the other way counts as inactive or inconclusive. Potency is read from the fitted curve at half-maximal effect.
SMILES,Pf growth 48h,Sm TGR block,SARS PLpro yeast,Pf growth 96h
Cc1cccc(C)c1NC(=O)Cn1cc(C(=O)C2CC2)c2ccccc21,x,3.8%,x,x
CCN(C(=O)Cn1cnc2c1c(=O)n(C)c(=O)n2C)c1ccccc1C,x,-3.0%,x,x
CC12CCC(C(=O)N(CSC(=S)N/N=C\c3ccccc3Cl)C1=O)C2(C)C (stereo unspecified),u,-1.0%,u,u
Cc1cc(C)cc(-n2ccnc2SCC(=O)Nc2nc3ccc(C)cc3s2)c1,x,-1.3%,x,x
CCOC(=O)c1c(-c2ccccc2)oc2ccc(NS(=O)(=O)c3ccc(C(C)C)cc3)cc12,x,-1.3%,x,x
CCCCC[C@H](O)/C=C\[C@H]1[C@H](C/C=C\CCCC(=O)O)[C@@H](O)C[C@H]1O (tested in a mixture with another compound),-6.7%[12.8 µM],x,x,u
[O-][n+]1onc2c1CCC(=N/O)/C2=N\Nc1ccccc1,7.38µM*,17.8µM*,2.2%,4.65µM*
COc1ccccc1NC(=O)c1cn(CCC#N)nc1-c1ccc(F)cc1,-4.8%,-28.6%,-5.6%,11.7µM*
CCS(=O)(=O)c1nc(S(=O)(=O)c2ccc(Cl)cc2)c(NCc2ccc(Cl)cc2)s1,x,-4.7%,x,x
COc1ccc(Nc2nc(Nc3ccc(OC)cc3)nc(SC3=NCCS3)n2)cc1,x,-0.5%,-3.3%,11.7µM*
O=C(CCl)Nc1cc2[nH]c(=O)[nH]c2cc1Br,2.33µM*,u,3.5%,7.38µM*
Cc1nn(C)c(C)c1NC(=O)COc1ccc(Cl)cc1Br,-7.3%,-11.7%,0.4%,u
CC(=O)c1ccc(OCCCC(=O)Nc2cccc(S(=O)(=O)N3CCCCC3)c2)cc1,13.1µM*,-15.0%,-0.5%,u
Cc1ccc(S(=O)(=O)c2nc(S(C)(=O)=O)sc2N2CCC(C(N)=O)CC2)cc1,u,u,-2.9%,8.28µM*
CC(Nc1nc(-c2cccc(Br)c2)cs1)c1nc2cc(Cl)c(N3CCCCC3)cc2n1CCOCCO (stereo unspecified),u,-1.9%,11.8%,u
Cc1ccc(NC(=O)CCS(=O)(=O)c2ccccc2)cc1S(=O)(=O)N1CCCCCC1,-0.2%,-0.3%,1.9%,u
N#CCCn1cc(C(=O)Nc2ccc(C(=O)O)cc2)c(-c2cccc(Br)c2)n1,6.1%,100µM*,0.7%,u
Cc1cc(C)n(-c2ccc(NC(=O)C3CCCCN3C(=O)c3occc3C)cc2)n1 (stereo unspecified),-14.7%,7.1%,-2.6%,5.8%
CCOc1ccccc1NS(=O)(=O)c1ccc2c(c1)NC(=O)CCS2,-9.7%,-4.2%,-2.7%,u
O=C(Nc1ccon1)c1cc2c(s1)CCCCCC2,3.7µM*,12.6%,-15.0%,x
c1cn(-c2ncnc3sc4c(c23)CCCC4)cn1,-4.8%,0.0%,-2.9%,0.165µM*
COc1ccc(-c2noc(CNC(=O)c3ccoc3C)n2)cc1OC,4.1%,6.6%,1.1%,5.3%
Cc1cc(OCC(=O)NCC2CCC(C(=O)O)CC2)c2c(C)c(Cc3ccccc3)c(=O)oc2c1 (stereo unspecified),11.7µM*,31.6µM*,-6.6%,3.29µM*
Cc1cccc(NC(=O)CSc2nc3[nH]ncc3c(=O)n2-c2ccccc2)c1,-7.6%,-1.2%,6.0%,7.38µM*
O=[N+]([O-])c1cccc(-c2nnc3ccccn23)c1,45.5%,-1.2%,-0.6%,u
SMILES,Pf growth 48h,Sm TGR block,SARS PLpro yeast,Pf growth 96h
Cc1c(C)[n+](=O)c2c(n1[O-])CCC2,5.7%,-1.5%,-2.1%,1.3%
O=c1c2ccccc2nc(/C=C/c2ccc(O)cc2)n1-c1ccccc1O,9.28µM*,10.6%,-0.7%,u
COc1ccc(CN2CCN(Cc3cccc(F)c3)CC2)cc1OC,11.3%,0.1%,-2.9%,29.1%
Cc1ccc(CS(=O)(=O)c2ncc(Cl)c(C(=O)Nc3nnc(C(C)C)s3)n2)cc1,20.5%,17.8µM*,9.0%,u
CC(C)(c1ccccc1)c1ccc(OCC(O)CNC2CCN(Cc3ccccc3)CC2)cc1 (stereo unspecified),3.29µM*,9.0%,-12.2%,2.08µM*
Cc1cc(C)n(-c2ccc(C(=O)NCC(c3ccco3)N3CCCC3)cc2)n1 (stereo unspecified),u,-14.2%,-1.5%,5.22µM*
COc1cccc(-n2c(SCC(=O)NC3CCCC3)nnc2-c2ccco2)c1,2.08µM*,u,-0.9%,-1.5%
COc1ccc2c(CNCc3cccs3)c(C(=O)O)n(Cc3ccccc3F)c2c1,x,-7.9%,x,x
O=C(NCCSCc1ccccc1)c1ccc(C2SCC(=O)N2Cc2ccccc2)cc1 (stereo unspecified),x,-32.9%,2.3%,7.38µM*
CCN(CC)C(=O)c1ccc2c(c1)C1C(Cl)C(Sc3ccccc3[N+](=O)[O-])CC1C(C(=O)O)N2 (stereo unspecified),u,3.16µM*,0.7%,u
O=C(NCc1ccco1)c1ccc(Cl)c(S(=O)(=O)N2CCCC2)c1,9.28µM*,u,-2.1%,2.62µM*
Cc1cc(C)c2nc(NNC(=O)c3ccc(S(=O)(=O)N4CCCCC4)cc3)sc2c1,u,-5.1%,u,4.65µM*
CN(CCO)c1cc(Sc2nc3ccccc3s2)c2nonc2c1[N+](=O)[O-],41.7%,0.316µM*,-23.3%,58.9%
COc1ccc(-c2ccc3c(N)c(C(=O)Nc4ccc(C)cc4C)sc3n2)cc1OC,x,-0.3%,x,x
CCc1ccc(NC(=O)c2ccc(F)c(S(=O)(=O)N(CC)c3ccccc3)c2)cc1,9.28µM*,-0.2%,1.5%,u
Cc1ccccc1CS(=O)(=O)c1ccc(C(=O)N2CCOCC2)cc1[N+](=O)[O-],u,u,1.4%,1.6%
c1ccc2c(-c3nnc(SCc4cn5ccccc5n4)o3)c[nH]c2c1,x,-18.8%,-6.0%,11.7µM*
O=C(c1ccccc1)c1ccc2nc(Nc3ccccc3Cl)c3nncn3c2c1,x,-0.3%,x,x
Cc1oc2c(c1C(=O)NCc1cccnc1)C(=O)c1ccccc1C2=O,u,-19.6%,-2.8%,0.147µM*
COC(=O)[C@@H]1CC[C@H](C)[C@@H](c2ccc(C)cc2)N1C(=O)c1ccc(/C=N/O[C@@H](C)c2cn([C@H](CO)Cc3ccccc3)nn2)cc1,3.7µM*,-2.3%,6.4%,4.65µM*

# High-throughput results as filed in PubChem.
